G9a inh = G9a (human) methyltransferase inhibition | hit rate 8.8% among 350,000 | Q96KQ7 | Potency, µM (top dose mostly 102 µM), for the others: at the highest dose activity, negative = inhibition, most hits filed as inhibitors | G9a H3K9 monomethylation, AlphaScreen, 2 h; further: on the % scale 0 is the no-effect control and ±100 the full control effect; nearly all actives have a fitted effect of over 75% in size
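Readings reflect AlphaScreen signal from monomethyl-H3K9 antibody detection. HMT at 20 nM; substrate b-H3K9 500 nM; cofactor SAM 20 uM; 2 h RT reaction; compounds tested as titrations in qHTS with 15 min preincubation.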
BAZ2B inh = inhibitors of human BAZ2B bromodomain; AlphaScreen BAZ2B-H3K14Ac peptide displacement; Potency, µM (top dose mostly 114 µM), for the others: top-dose activity change, negative = inhibition, usual class: inhibitors; hit rate 4.4% among 360,000; AID 504333; further: on the % scale 0 is the no-effect control and ±100 the full control effect; nearly all actives have a fitted effect of over 60% in size
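AlphaScreen luminescence quantifies BAZ2B engagement of H3K14Ac peptide; the protein and biotinylated peptide are both at 50 nM final, buffer PBS pH 7.4 with 0.01% Tween-20, all steps at room temperature.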
HP1b binding inh = inhibitors of HP1-beta chromodomain binding to methylated histone tails; P83916; AlphaScreen HP1-beta / biotin-H3K9me3 peptide binding; Potency, µM (series often up to 114 µM), for the others: at the top dose activity change, negative = inhibition, usual class: inhibitors; hit rate 0.56% among 390,000; further: nearly all actives have a fitted effect of over 70% in size
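AlphaScreen: HP1-beta (50 nM) preformed 30 min with biotin-H3(1-18)K9me3 peptide (50 nM) in PBS pH 7.4, 0.01% Tween-20. Compound added for 30 min at RT, then streptavidin donor/nickel chelate acceptor beads (10 ug/mL) for 30 min.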
ALOX12 inh = inhibitors of human 12S-lipoxygenase ALOX12 | P18054 | purified 12hLO, xylenol orange hydroperoxide absorbance | Potency, µM (titrated, usually from 108 µM), inactives show at the top dose activity change, negative = inhibition, most hits filed as inhibitors | hit rate 1.1% among 580,000; further: on the % scale 0 is the no-effect control and ±100 the full control effect
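Purified human 12hLO (150 nM final) in 25 mM Hepes, 0.01% Triton X-100, pH 7.0 was preincubated 15 min at room temperature with compound. Then 40 uM arachidonic acid was added, 30 min. Hydroperoxide was read by Fe-XO absorbance ratio 573/405 nm.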
JMJD2A Tudor = blocks the human JMJD2A Tudor domain; O75164; AlphaScreen JMJD2A-Tudor / H3K4me3 peptide binding; Potency, µM (series often up to 114 µM), without a hit: at the highest dose activity change, negative = inhibition, actives largely listed as inhibitors; hit rate 4.4% among 390,000; further: on the % scale 0 is the no-effect control and ±100 the full control effect; nearly all actives have a fitted effect of over 50% in size
PLK1 PBD inh = PLK1 (human) polo-box domain binding inhibition. P53350. Plk1 PBD binding of FITC phosphopeptide, fluorescence polarization. Potency, µM, inactives show max response, negative = inhibition, most hits filed as inhibitors. hit rate 2.8% among 360,000. AID 720504; further: series mostly up to about 57 µM; on the % scale 0 is the no-effect control and ±100 the full control effect; nearly all actives have a fitted effect of over 65% in size
An asterisk follows results filed as active; u = inconclusive; x = no result given; [ ] = another dose, or the depositor's remark. In the library only some 9% were active in any assay of this set; here they are far more common. The call rests on the fitted dose curve; in most records, active means well fitted curve in the direction sought with a large enough effect; inconclusive means small, poorly fitted or top-dose-only effect, or another doubt; inactive means no such curve, though single readings can be large; an effect the other way counts as inactive or inconclusive. Potency means the concentration at half of the fitted maximal effect.

SMILES | G9a inh | BAZ2B inh | HP1b binding inh | ALOX12 inh | JMJD2A Tudor | PLK1 PBD inh
CCOC(=O)C1(Cc2cccc(Cl)c2)CCCN(C(=O)c2occc2C)C1 (configuration not stated) | -3%[0.501 µM] | -12% | 13% | 7% | u | 27µM*
Cc1ccc(NC(=O)CC(N)=S)cc1 | x | -1% | 14% | 11% | 8.9µM* | 3%
Cc1nc(NC(=O)c2ccco2)sc1-c1csc(Nc2ccc(Cl)cc2)n1 | 12%[0.501 µM] | u | -8% | u | u | -12%
COc1ccccc1CN1CC(C(=O)NCCc2ccc(C)o2)CCC1=O (configuration not stated) | u | -14% | 38% | 8% | -8% | -11%
Cc1cc(=O)c2ccccc2n1CC(=O)O | x | x | x | -11% | x | x
CC(=O)C1=C(O)C(=O)N(c2ccc(Br)cc2)C1c1ccc(Cl)cc1 (configuration not stated) | 18%[0.501 µM] | -36% | 15% | u | -32% | -19%
CCN(CC)CCCNC(=O)c1cn(CC)c2ccc(S(=O)(=O)N(C)C3CCCCC3)cc2c1=O | x | -18% | 33% | u | -15% | u
Cc1cc(C)c(S(=O)(=O)/N=C2\C=C(NS(=O)(=O)c3ccccc3)C(=O)c3ccccc32)c(C)c1 | 6.3µM* | 5.6µM* | u | -54% | 13µM* | 24µM*
CCCCn1c(N)c(N(CC(C)C)C(=O)c2cccc(S(=O)(=O)N(CC)c3ccccc3)c2)c(=O)[nH]c1=O | x | x | -3% | 0% | -12% | -4%
O=S(=O)(c1cnc[nH]1)N1CCN(c2ccc(Cl)cc2)CC1 | u | 17% | 13% | 15%[57.4 µM] | -8% | -10%
CCOc1ccccc1OCCCNCc1ccco1 | u | -11% | u | u | 28µM* | -10%
CCCCN1CCC(N(C(=O)NCCc2ccccc2)C2CCOCC2)CC1 | x | x | x | 91% | x | x
COc1cc2c3nnc(-c4ccc(F)cc4)c-3cn(Cc3ccccc3F)c2cc1OC | u | x | 40% | -25% | -8% | u
CCOc1ccc(C(=O)NC2CC3CCCC(C2)N3Cc2ccccc2)cc1 (configuration not stated) | -4% | -3% | 23% | 15% | -12% | 3%
CC(/C=N/NC(=O)c1ccc(CN2c3cccc4cccc(c34)S2(=O)=O)cc1)c1ccccc1 (configuration not stated) | 11% | 9% | 5% | 17% | -11%[57.1 µM] | u
O=C(Nc1nc2nc(-c3ccccc3)cc(=O)n2[nH]1)c1ccc(Cl)cc1 | u | 79µM* | 26% | -27% | u | x
O=C(CSc1ncnc2nc[nH]c12)N1CCN(c2ccccc2)CC1 | -19% | -3% | 24% | -4% | 4% | 0%
COc1cccc(CN(C)CC(=O)Nc2cc(S(=O)(=O)N3CCCC3)ccc2Cl)c1OC | -21% | 9% | 42% | 12% | -13% | -4%
O=C(CNCC1CCCO1)N1CCN(S(=O)(=O)c2ccc3ccccc3c2)CC1 (configuration not stated) | u | 56µM* | -35% | 0% | 7.9µM* | -1%
CC1C2(C)OC(=N)C(C#N)(C(C)O2)C1(C#N)C#N (configuration not stated) | 71µM* | -24% | 68% | x | -7% | -28%
CN1CC(=O)N(C2CCCNCC2)Cc2c(NC3CCCCC3O)ncnc21 (configuration not stated) | x | x | x | -23%[6.33 µM] | x | x
COc1ccc2nc(/C=N/NC(=O)CCCCCNC(=O)OC(C)(C)C)ccc2c1 | u | -11% | 8% | u | -6% | 2%
CC1=CC(=O)C(C(C)C)=C/C1=N\OC(=O)c1cccc2nc(C)oc12 | 12%[59 µM] | 5% | 17% | -25% | -20% | -29%
Cc1ccc2oc3c(c(=O)c2c1)C(c1cccc(Cl)c1)N(CCCN1CCOCC1)C3=O (configuration not stated) | 50µM* | 0% | 19% | 12%[57.4 µM] | -20% | -17%
Cc1cc(N2CCC(C)CC2)nc2cccc(O)c12 | 50µM* | -29% | -3% | u | u | -6%
CCOC(=O)C1CCN(Cc2cc(Cl)c3ccccc3c2O)CC1 | 45µM* | u | -9% | x | -21% | u
CC(/C=N/NC(=O)Cc1cccn1C)=C\c1ccco1 | 11µM* | u | -2% | -28% | u | -3%
CC(C)NC(=O)N1CCCC2(CCN(S(=O)(=O)c3ccccc3)CC2)C1 | 3%[12.7 µM] | x | x | 6%[57.4 µM] | x | x
